# From PubChem BioAssay (NCI)
# This is part of a sample that, as a whole, favours compounds with a hit. Of some 79,000 tested, about 15% had one in any assay. Values without a mark were called inactive. The source made the active and inactive calls. No stated cut-off is given here; in the data, active means growth inhibition above about 70%; inactive means the rest.
# Assays:
# [1] = NCI Yeast Anticancer Drug Screen. Data for the rad50 strain (AID 155);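 further: 0% = growth of vehicle-only cultures of the same strain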; details: S. cerevisiae rad50 strain growth inhibition; at 50.0 µM; active compounds read high
# How it was run: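 Relative growth inhibition (compound vs vehicle) was measured in yeast with a defined repair-gene alteration.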
# [2] = NCI Yeast Anticancer Drug Screen. Data for the mec2-1 strain (AID 157); details: S. cerevisiae mec2-1 strain, at 50.0 µM, active compounds read high
# How it was run: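 Test agents were screened against the mec2-1 yeast strain, with defined DNA repair or cell cycle alteration. Growth was scored as inhibition against vehicle-only controls.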
# [3] = NCI Yeast Anticancer Drug Screen. Data for the sgs1 mgt1 strain (AID 161);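 further: 0% = growth of cultures given vehicle only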; details: S. cerevisiae sgs1 mgt1 strain, at 50.0 µM, active compounds read high
# How it was run: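 Read-out: growth inhibition vs vehicle controls. Cells: mutant yeast strain deficient in DNA damage repair.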
# [4] = NCI Yeast Anticancer Drug Screen. Data for the cln2 rad14 strain (AID 165);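 further: 0% = growth equal to vehicle treated cultures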; details: S. cerevisiae cln2 rad14 strain, at 50.0 µM, active compounds read high
# How it was run: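 Growth of compound-exposed yeast (cln2 rad14 genotype) measured and expressed as inhibition relative to vehicle.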
# [5] = NCI Yeast Anticancer Drug Screen. Data for the bub3 strain (AID 167); details: S. cerevisiae bub3 mutant strain, at 50.0 µM, active compounds read high
# How it was run: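 Screening used yeast with an engineered genetic alteration affecting cell cycle control. Compound-exposed cultures were compared with vehicle cultures, and reduced growth was taken as inhibition.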
# [6] = NCI Yeast Anticancer Drug Screen. Data for the mlh1 rad18 strain (AID 175); details: S. cerevisiae mlh1 rad18 strain growth inhibition; at 50.0 µM; active compounds read high
# How it was run: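 In this whole-cell yeast screen, a strain with altered DNA damage repair is challenged with compound, and its growth is measured against matched vehicle-treated controls.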
SMILES,growth inhibition [1],growth inhibition [2],growth inhibition [3],growth inhibition [4],growth inhibition [5],growth inhibition [6]
O=c1[nH]c(-c2cccnc2)nnc1-c1ccc(Cl)cc1,17.1%,2.4%,10.4%,28.4%,27.9%,4.2%
C=CCCCCCCCCC(=O)NCCCN1CCOCC1,77.5% (active),76.1% (active),93.5% (active),83.6% (active),85% (active),94.7% (active)
CC1(C)CC23C4COC(=O)C2CCC1C3CC4=O (configuration not stated),-7.25%,-18.1%,20.4%,-0.7%,-0.25%,-21.4%
N#C/C(=C/N1C(=O)CC(=O)NC1=S)c1cccc(Cl)c1,-30.7%,-14.3%,-31.2%,18.2%,-28.8%,-48.5%
O=C1C=CC(=O)c2c1c1c(c3c2C2c4ccccc4C3c3ccccc32)C2c3ccccc3C1c1ccccc12,-13.5%,-16.1%,19.9%,-8.25%,-5.75%,12.7%
CC(C)CCCC(C)C1CCC2C3CCC4CC(=O)CCCC4(C)C3CCC12C (configuration not stated),19.8%,3.35%,20.7%,12.2%,2.1%,32.5%
CCCC(=O)OC1C(CO)OC(n2cc(F)c(=O)[nH]c2=O)C1F (configuration not stated),-7.85%,6.4%,-8.6%,-15.7%,3.75%,-17.8%
CCOC(=O)/N=c1/nc(N(C)C)ss1,-18.9%,-29.6%,4.15%,-19.6%,-9.4%,-5.05%
COc1ccc(C(=O)O[C@H]2[C@@H]3C=CO[C@@H](OC4OC(CO)C(O)C(O)C4O)[C@@H]3[C@@]3(CO)O[C@@H]23)cc1O (some centres not stated),31.9%,23.9%,-3.4%,11.7%,34.3%,38.6%
Nc1cccnc1NCC(O)c1ccccc1 (configuration not stated),1.9%,-13.7%,-9.45%,-12.6%,-11.6%,10.6%
Nc1cc2c3c(cccc3c1)NC2=O,47.5%,14.4%,17.9%,11%,-1.5%,-12.9%
COc1ccc2cc(-c3ccc(OC)c(OC)c3)c(=O)oc2c1,-12.4%,-9.9%,-7.65%,-8.9%,-7.15%,-18.2%
Cc1csc(NNC(N)=O)n1,1.65%,-8.05%,-63.5%,-14%,-42.9%,-27.4%
CC(=O)OCC(=O)[C@@]1(O)CC[C@H]2[C@@H]3CCC4=CC(=O)CC[C@]4(C)[C@H]3[C@@H](O)C[C@@]21C,-20.6%,-17.4%,-3.2%,-20.3%,-23.1%,-38.5%
CC1=NN(C(=O)c2ccccc2O)C(=O)/C1=C/c1ccc(O)cc1,6.3%,-16.1%,-15.5%,-5.65%,-11.8%,-27.6%
CC(=O)OC1CC(C(C)C)CCC1C (configuration not stated),18.1%,12.8%,6.3%,4.95%,-8.55%,11.7%
COc1ccccc1N=Nc1c(-c2cccs2)nn(C(=S)SC)c1C(F)(F)F,-3.5%,10.2%,-21.6%,-3.9%,18.7%,30.8%
C[C@@H]1CC[C@]2(C(=O)O)CC[C@]3(C)C(=CC[C@@H]4[C@@]5(C)CC[C@H](O)C(C)(C)[C@@H]5CC[C@]43C)[C@@H]2[C@]1(C)O,27.1%,38.5%,2.75%,13.5%,26.4%,-65%
N#C/C=C/c1ccc(Cl)cc1,-3.45%,-3%,7.2%,20.6%,-2%,-7.05%

SMILES,growth inhibition [1],growth inhibition [2],growth inhibition [3],growth inhibition [4],growth inhibition [5],growth inhibition [6]
COc1cc(N)ccc1C(=O)NC(CCC(=O)O)C(=O)O (configuration not stated),-14.5%,-11.2%,24.9%,-33.7%,17.9%,-19.7%
CCCCCCCCCCCCCCCO,0.45%,-20.4%,-2.45%,-7.35%,-7.25%,8.4%
COC(=O)C(C)(C)N=CN(C)C,-19.7%,13.1%,-7.8%,15.5%,-27.9%,3.55%
Cc1ccc(NC(=O)Nc2ccccc2Cl)cc1Cl,12.6%,17.5%,6.1%,-20.4%,4.75%,-4.55%
COc1cccc2c1CCC1(O)OC(=O)CC21 (configuration not stated),-17.4%,5.15%,-20.5%,2.1%,-6.5%,-15.1%
CC(C)COC(=O)c1ccc(NC(=O)CN2CC(C)OC(C)C2)cc1 (configuration not stated),43.8%,-10.4%,61.9%,56.5%,7.95%,47%
O=C(O)C1CCCC2C(O)CCC(O)C12 (configuration not stated),-10.4%,-15.4%,-1.85%,-12.9%,-7.2%,-34.1%
C[Si](C)(Cl)c1ccccc1,-47.6%,-27.4%,-11.7%,17.4%,-23.6%,-18.4%
CCCCCCCCCCCC(=O)OCCSC#N,-7.45%,0.1%,-2%,-21.4%,-0.2%,0.05%
COc1cc(/C=C2/Cc3ccccc3C2=O)ccc1O,47%,24.1%,20.4%,22.9%,26.7%,26.6%
CC1c2ccccc2Cn2cc3c(c21)C(=O)c1cccc(OP(=O)(O)OCc2ccccc2)c1C3=O (configuration not stated),2.2%,12.6%,13.1%,3.45%,5.1%,11.9%
CN(C)C(=O)/C=C/C(=O)O (tested in a mixture with another compound),-1.25%,-10.3%,6.9%,7.65%,16.8%,-20.8%
Cc1cccc(C(N)=O)c1,22.6%,6.7%,3.3%,-4.75%,8.95%,32.9%
Cc1ccccc1C1OC2=C(Nc3ccc([N+](=O)[O-])cc3N2)C1=O (configuration not stated),37.5%,21.4%,38%,20.2%,27.2%,45.6%
Cc1ccc(C)c(NC(=O)C2C(=O)C(=O)N(c3cc(C)ccc3C)C2=O)c1 (configuration not stated),29.4%,-8.3%,-18.5%,7.2%,-0.95%,10.7%
Cc1ccc(C(=O)c2ccccc2C(=O)O)cc1C(=O)O,8.9%,11.1%,1.15%,2.7%,10.2%,-7.05%
O=C(COc1ccc(Cl)c(Cl)c1)NCc1cccc(NC(=O)CBr)c1,99.2% (active),99.5% (active),45.2%,99.5% (active),99.2% (active),99.2% (active)
NNC(=O)N/N=C/c1cccc(O)c1,-11.7%,-2.35%,-21.4%,-12.1%,1.1%,-19.4%
